The campaign covered roughly 190,000 compounds. About 240 (0.13%) were called active. The full list was thinned out, with actives kept by preference. Values without a mark were called inactive. Rule as the data show it: active = inhibition above about 40%.

Chain of Bcl-2-related protein A1 (Homo sapiens) (Q16548 whole entry, looked up): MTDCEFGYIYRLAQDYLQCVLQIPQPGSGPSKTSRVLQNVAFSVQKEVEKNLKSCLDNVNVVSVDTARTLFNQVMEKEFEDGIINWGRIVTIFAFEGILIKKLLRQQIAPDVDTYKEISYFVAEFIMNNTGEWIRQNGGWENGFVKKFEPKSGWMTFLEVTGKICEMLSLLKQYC

The assay has as its target Bcl-2-related protein A1 (Homo sapiens) (UniProt Q16548). The assay is described as follows: inhibitors of Bim binding to Bfl-1, primary screen, biochemical, multiplexed, bead-based flow cytometry (AID 1008).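 Also: 0% = wells without compound plus tracer and 100% = blocker peptide.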 As to conditions: Bim-Bfl-1 binding inhibition, at 10 µM, hits give high values. On the technique in general: In flow cytometry, cells or beads pass a laser one at a time.
The term inhibition denotes the change of the read-out against control, counted positive when it falls. Consider `Cc1ccc(O)c(-c2cc(C(=O)Nc3c(C)n(C)n(-c4ccccc4)c3=O)[nH]n2)c1`, for which the inhibition is -2%. The same measure for `C=CCn1c2ccccc2c2nnc(SCc3[nH]c(=O)[nH]c3C(=O)CCCCC(=O)OCC)nc21`: 16%. As for `Cc1nn(-c2ccccc2)c(NC(=O)c2cccs2)c(-c2ccc(Cl)cc2)c1=O`, the inhibition was -7%. Consider `COCCNC(=O)Nc1ccc2nc(-c3ccco3)c(-c3ccco3)nc2c1`, for which the inhibition is 48% (active).

Regarding `Cc1ccc(CC(=O)Nc2ccc(OC(F)F)c(Cl)c2)cc1C`, the inhibition is -6%.

For the molecule `Cn1c(=O)c([N+](=O)[O-])c(Oc2ccccc2)c2ccccc21`, the inhibition is 0%. The same measure for `CC(=O)Nc1ccc(NC(=S)NC(=O)/C=C/c2ccccc2)cc1`: -3%; for `C=CCNc1nc(Nc2ccc(Cl)cc2)nc(OC)n1`: -6%; for `CN(C(=O)COc1ncnc2c1cnn2-c1ccccc1)C1CCCCC1`: -7%.

Take `COc1cc2sc(C)nc2cc1C`: the inhibition is 2%. The same measure for `Cc1ccc(NC(=O)c2ccn(C(=O)Nc3ccccc3)n2)c(C)c1`: -2%; for `Cc1oc2c(c1C(=O)N1CCOCC1)C(=O)c1ccccc1C2=O`: -1%; for `CC(=O)C1=C(C)NC2=C(C(=O)CC(C)(C)C2)C1C` (configuration not stated): -2%.

`COc1ccc(CN2CCNC(=O)C2CC(=O)N(C)Cc2ccccn2)cc1OC` (configuration not stated): the inhibition is -2%.

Turning to `CSCc1cc(N2CCOCC2)nc(SCc2ccc(Cl)cc2Cl)n1`, the inhibition is -15%. For the molecule `CC(C)Cn1c(N)c(C(=O)COC(=O)CN2C(=O)C3CC=CCC3C2=O)c(=O)n(C)c1=O` (configuration not stated), the inhibition was -8%. Turning to `CC(C)(C)NCCCOc1ccc(Cl)cc1C(C)(C)C`, the inhibition was -1%. For the molecule `COc1cccc(-n2c(=S)sc3c(=O)n(-c4ccccc4OC)c(SCC4OCCO4)nc32)c1`, the inhibition was -3%. The result for `CCOC(=O)CSC1=N/C(=C/c2ccc(-n3cncn3)cc2)C(=O)N1C(C)=O` reads -5%; that for `COc1ccc(NC(=O)Nc2ccc3nsnc3c2)cc1`, -1%. As for `O=C(O)CCS(=O)(=O)c1ccc(-c2ccccc2)cc1`, the inhibition is 0%. The result for `COc1cccc(CNC(=O)CCN2C(=S)NC(C)(C)CC2C)c1` (configuration not stated) reads -5%. Consider `CC(C)n1c(O)c(N=Nc2ccccn2)c2ccccc21`, for which the inhibition is -1%.

`Cc1cc(NC(=O)CSc2nnc(Nc3ccccc3F)s2)no1`: the inhibition is -8%. With `CN(c1ccc(C(=O)NCc2ccccn2)cc1)S(C)(=O)=O`, the inhibition was -18%. `COc1cc(C(=O)NNC(=O)c2ccc(S(=O)(=O)N3CCCCC3)cc2)cc(OC)c1OC`: the inhibition is 7%. The result for `Cn1cc(CN2CCC(C(O)CCc3ccccc3)CC2)c(-c2ccccc2F)n1` (configuration not stated) reads -5%. On to `CN(C(=O)c1c(Cl)cnn1C)C12CC3CC(CC(C3)C1)C2`, for which the inhibition was 21%. Take `O=C(Nc1nc(-c2cccnc2)cs1)c1ccccc1F`: the inhibition is -9%. Turning to `CCO[C@H]1OC(C(=O)N2CCOCC2)=C[C@@H](c2ccc3c(c2)OCO3)[C@@H]1CCCO`, the inhibition is -4%.

As for `CNC(=S)N1CCC(NC(=O)C(Cc2ccc(F)cc2)NC(C)=O)CC1` (configuration not stated), the inhibition was -2%. The result for `CC1(C)CC(=O)c2ccc(O)cc2O1` reads -4%. In the case of `Cc1cc(/C=N/NC(N)=O)c(C)n1C1CCCCC1`, the inhibition was 16%.

For `CCn1c(=S)[nH]c2sc3c(c2c1=O)CCCCC3`, the inhibition is 3%.

In the case of `COc1cc(NC(=S)NCCSc2ccc(C)cc2)cc(OC)c1`, the inhibition was -1%.

Turning to `COc1ccc(C(=O)CSc2nnnn2C)c(OC)c1`, the inhibition is -5%. Turning to `COc1ccc(NC(=O)Nc2ccc3nc(C)c(C)nc3c2)cc1`, the inhibition was -2%. The same measure for `CCOC(=O)c1ccccc1NC(=O)CSc1nc2ccccc2c(=O)[nH]1`: -3%.

`Cc1ccc(/C=N/NC(=O)Cn2ccc(C(F)(F)F)n2)o1`: the inhibition was -3%.

For `CCc1ccc(C2C(C#N)=C(N)N(N(C)C)C3=C2C(=O)CCC3)s1` (configuration not stated), the inhibition is 0%. `CCN(C(=O)CN1CCN(Cc2ccccc2)CC1)c1c(N)n(Cc2ccccc2)c(=O)[nH]c1=O`: the inhibition is -3%. The result for `CCOC(=O)C1(Cc2cccc(OC)c2)CCCN(S(=O)(=O)c2cccnc2)C1` (configuration not stated) reads -2%; that for `Cc1c(NC(=O)/C=C/C(=O)O)cccc1[N+](=O)[O-]`, -15%.

For `COc1ccc(CC(=O)NCc2nnc(SCC(=O)Nc3ncc(C)s3)n2C)cc1`, the inhibition was -5%.

Regarding `O=C(C1CCCO1)N1CCN(C(=S)NC2CC2)CC1` (configuration not stated), the inhibition is -4%. With `O=C(CCN1C(=O)c2ccncc2C1=O)Nc1cc(F)ccc1F`, the inhibition is -8%.

Turning to `CCN(CC)S(=O)(=O)c1ccc(Cl)c(C(=O)NC(C)C(c2cccs2)N2CCCC2)c1` (configuration not stated), the inhibition is -5%. Consider `COc1cccc(NC(=O)Cn2c3ccccc3c3nc4n(c(=O)c32)CCS4)c1`, for which the inhibition was 2%.

With `O=C(CCC(=O)Nc1ccccc1)N/N=C/c1ccccc1F`, the inhibition is -4%.

Take `O=C(NCC1CCN(Cc2ccccc2Cl)CC1)Nc1cccc(Cl)c1`: the inhibition was -6%. Take `CC1(C)C2CCC1(C)C(OC(=O)c1ccc(O)cc1)C2` (configuration not stated): the inhibition was 2%. As for `CCn1c(CNC(=O)c2ccco2)nnc1SCC(=O)Nc1cccc(F)c1`, the inhibition is -1%.

In the case of `CN(C)/N=C/c1cc(Cl)cc([N+](=O)[O-])c1O`, the inhibition is 0%.

Regarding `O=[N+]([O-])c1c(NCCO)cc(Sc2nc3ccccc3s2)c2nonc12`, the inhibition was 56% (active).

For `CCCCNC(=S)N/N=C1\CCCCc2ccccc21`, the inhibition is 0%. The same measure for `CN1CCN(NC(=O)c2ccc(S(=O)(=O)N3CCCCCC3)cc2)CC1`: -2%; for `CCC(C)(C)NC(=O)CN(C(=O)C(=O)Nc1ccc2c(c1)OCCO2)C(C)(C)CC`: 3%. Turning to `C=CCc1ccccc1OCC(=O)N/N=C/c1ccccc1OCC`, the inhibition is -1%. The same measure for `CCN(CCn1cccn1)Cc1nc(-c2ccc(C(=O)OC)cc2)no1`: -5%; for `O=C(/C=C/c1ccc(Cl)cc1)N1CCN(c2ccccc2[N+](=O)[O-])CC1`: 2%. For the molecule `Cc1c(C(=O)c2cccc([N+](=O)[O-])c2)c2ccccn2c1CCC#N`, the inhibition is -8%. The same measure for `Cc1cccc(Cn2cnc3c(N)c(C)c(C)cc32)c1`: -4%; for `O=C(CSc1ncnc2scc(-c3ccccc3)c12)NCc1ccc2c(c1)OCO2`: 0%. The same measure for `CC1CCCCC1NC(=O)CO/N=C/c1ccc(OC(F)F)cc1` (configuration not stated): -7%; for `COC(=O)c1cc2occc2n1Cc1nc(-c2ccccc2C)oc1C`: 0%.

As for `CSCC(NS(=O)(=O)c1ccc(C)cc1)C(=O)O` (configuration not stated), the inhibition was -9%. The same measure for `CN(CCN1CCOCC1)Cc1nc(-c2ccc3c(c2)OCO3)no1`: -5%.

As for `O=[N+]([O-])c1cccc(-c2nnc3c4ccccc4c4ccccc4n23)c1`, the inhibition was -7%.

Turning to `Cc1cc(CNCc2c(C(=O)N(C)Cc3ccccc3)nc3ccccn23)nn1C`, the inhibition was -6%.

Regarding `O=C(CC1SC(=Nc2ccccc2)N(Cc2ccccn2)C1=O)Nc1cccc(Cl)c1` (configuration not stated), the inhibition is 11%. For `CCOc1cc(CNn2c(C)nnc2SCC(=O)NC(C)(C)C)ccc1OCC(=O)NC(C)(C)C`, the inhibition is -7%.

As for `Cc1ccc(-c2csc(NC(=O)Cn3[nH]c(=O)c4ccccc4c3=O)n2)cc1`, the inhibition was -4%. As for `COc1cc(/C=N/NC(=S)Nc2cccnc2)cc(OC)c1O`, the inhibition was 7%. Turning to `CCOC(=O)C1(CC2CCCCO2)CCN(Cc2nc(-c3cccs3)oc2C)CC1` (configuration not stated), the inhibition was -5%.

`CCO[C@H]1OC(C(=O)N2CCCCCCC2)=C[C@@H](c2ccc(C(F)(F)F)cc2)[C@@H]1CCCO`: the inhibition was -7%. Regarding `CCc1nnc(NC(=O)/C=C/c2ccc(C)o2)s1`, the inhibition is -1%. The same measure for `OC1CCCN(c2ncnc3c2nnn3Cc2c(F)cccc2Cl)C1` (configuration not stated): 4%; for `CN(c1ccc2nc3ccccc3c(=O)n2n1)C1CCCCC1`: -3%. `CCc1ccccc1NC(=O)CN(c1ccc(OC)cc1OC)S(=O)(=O)c1ccccc1[N+](=O)[O-]`: the inhibition was -12%.

In the case of `O=C(Cn1nc(CNc2ccc(Cl)cc2)[n+]2c1CCCCC2)c1ccc(Cl)cc1`, the inhibition was -16%. The result for `Cc1cc(Cl)c(S(=O)(=O)NCCC(=O)O)cc1OCC(N)=O` reads -15%. In the case of `COC(c1ccccc1)c1nnc(CCC(=O)N2CCN(CCOc3ccccc3)CC2)o1` (configuration not stated), the inhibition is -5%. On to `Cc1ccc2c(c1)C1CN(C)CCC1N2C(=S)Nc1ccc(OC(F)F)cc1` (configuration not stated), for which the inhibition was -7%. For `CCc1nnc(NS(=O)(=O)c2ccc(NC(=S)NC(=O)/C=C/c3cccs3)cc2)s1`, the inhibition is 1%.

As to `O=C(O)CSc1nccc2ccccc12`, the inhibition is 5%.

In the case of `Cc1ccnc(NC(=O)c2ccco2)n1`, the inhibition is -3%. The result for `C=CCOCCN(C)C1=NS(=O)(=O)c2ccccc21` reads -4%; that for `Cc1[nH]c2ccccc2c1SCC(=O)Nc1nccs1`, -5%. Turning to `O=C(/C=C/c1ccc(Cl)cc1)Nc1ccc(Br)cn1`, the inhibition is -6%. In the case of `Cn1c(=O)c2c(ncn2CC(=O)N/N=C/c2cn[nH]c2-c2ccc(F)cc2)n(C)c1=O`, the inhibition is -3%. Consider `Cc1cc(C(=O)NNC(=O)c2cccc(S(=O)(=O)N3CCOCC3)c2)c2ccccc2n1`, for which the inhibition is -6%. Consider `O=C(CN1CCCCCC1)NCCN1C(=O)S/C(=C\c2ccccc2Cl)C1=O`, for which the inhibition was -4%.

Turning to `COc1ccc(OC)c2[nH]c(=O)c(CCNC(=O)C(=O)c3c[nH]c4ccccc34)cc12`, the inhibition was -9%. Regarding `CCCOC(=O)c1c(NC(=O)c2cnn3c2NC(c2ccccc2)CC3C(F)(F)F)sc2c1CCCC2` (configuration not stated), the inhibition is -18%.

On to `CCCCN=C1C([N+](=O)[O-])=CC=C2C1=NC1(CCCCC1)N2O`, for which the inhibition is 0%. As to `C/C(=N\NC(=O)c1cc2c(s1)CCC(C)C2)c1cccnc1` (configuration not stated), the inhibition is 0%. The result for `Cc1cc(/C=C2/NC(=O)NC2=O)c(C)n1-c1cccnc1` reads -4%.

With `CCC(O)C1CCN(Cc2cn(-c3ccc(OC)cc3)nc2-c2cccc(F)c2)CC1` (configuration not stated), the inhibition was -8%.

As to `CCn1c(C(C)NC(=O)c2ccc(C)cc2)n[nH]c1=S` (configuration not stated), the inhibition was 1%. The result for `COc1ccc(N2C(=O)C(CC(=O)Nc3ccc(F)cc3)N(CCc3cccs3)C2=O)cc1` (configuration not stated) reads -3%; that for `O=C(NCc1ccccn1)c1cc(-c2ccccc2Cl)on1`, 0%. `CCC(=O)c1ccc(OCC(O)Cn2nc(C)c(C(C)=O)c2C)cc1` (configuration not stated): the inhibition is 0%. For the molecule `O=c1[nH]n2c(=O)c3c([nH]c2c1N=Nc1ccccc1)CCC3`, the inhibition is 0%. The result for `CN(C)C(=O)CSc1n[nH]c(-c2ccco2)n1` reads 2%; that for `Cc1nnc(-c2ccc(Oc3ccc(C)c(C)c3)c([N+](=O)[O-])c2)o1`, 9%. Consider `Clc1ccc(CSc2nnc(/C=C/c3ccccc3)o2)c(Cl)c1`, for which the inhibition is -12%. The result for `O=C(c1cc(=O)c2ccccc2o1)N1CCN(c2ccccc2)CC1` reads 0%. On to `CC(=O)c1ccc(N2CCN(C(=O)c3ccc4nc[nH]c4c3)CC2)cc1`, for which the inhibition is 0%. The result for `COc1ccc(-c2ccc(CCC(=O)O)n2-c2ccc(O)cc2)cc1` reads 5%; that for `CO/N=C/CC(=O)c1ccc(OC)cc1`, -2%.

Take `CC(=O)Nc1ccc(NC(=O)COc2ccc(S(=O)(=O)NC(C)c3ccccc3)cc2)cc1` (configuration not stated): the inhibition was -5%. The same measure for `CN1CCN(S(=O)(=O)c2cccc(C(=O)N3CCc4ccccc43)c2)CC1`: 1%.

The values above are taken from PubChem BioAssay AID1008 (NMMLSC, 2008).
